Experimental data reported in paper PMC5540273 (PLoS ONE, 2017).

Experiments:
Details in all cases: concentration: 1 μM, replicates: in singlicate; n = 1
LYN = test system: LYN
LZK = test system: T1, LZK
T1 construct: gene MAP3K13

MAK = test system: MAK
MAP3K15 = test system: MAP3K15
MAP3K1 = test system: MAP3K1
MAP3K2 = test system: MAP3K2
MAP3K3 = test system: MAP3K3
MAP3K4 = test system: MAP3K4
MAP4K2 = test system: MAP4K2
MAP4K3 = test system: MAP4K3
MAP4K4 = test system: MAP4K4
MAP4K5 = test system: MAP4K5
MAPKAPK2 = test system: MAPKAPK2
MAPKAPK5 = test system: MAPKAPK5
MARK1 = test system: MARK1
MARK2 = test system: MARK2
MARK3 = test system: MARK3
MARK4 = test system: MARK4
MAST1 = test system: MAST1
MEK1 = test system: T2, MEK1
T2 construct: gene MAP2K1
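Note: KINOMEscan kinase panel screen.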

Structure (SMILES)	%Inh (LYN)	%Inh (LZK)	%Inh (MAK)	%Inh (MAP3K15)	%Inh (MAP3K1)	%Inh (MAP3K2)	%Inh (MAP3K3)	%Inh (MAP3K4)	%Inh (MAP4K2)	%Inh (MAP4K3)	%Inh (MAP4K4)	%Inh (MAP4K5)	%Inh (MAPKAPK2)	%Inh (MAPKAPK5)	%Inh (MARK1)	%Inh (MARK2)	%Inh (MARK3)	%Inh (MARK4)	%Inh (MAST1)	%Inh (MEK1)
CN(C)CCN(C)C(=O)c1cc(-c2ccncc2)c(-c2ccc(Cl)c(O)c2)o1.Cl.Cl [SB-710397]	24%	15%	42%	0%	2%	0%	0%	14%	0%	0%	18%	0%	2%	0%	0%	0%	0%	0%	10%	0%
O=C(Nc1n[nH]c2nc(-c3nccs3)c(Br)cc12)C1CC1 [SB-742251]	19%	26%	33%	0%	21%	0%	0%	0%	0%	0%	4%	1%	0%	0%	0%	0%	0%	0%	20%	0%
Cc1cccc(-c2nc(Nc3ccc4[nH]ncc4c3)c3ccccc3n2)n1 [GW857175]	17%	10%	0%	0%	38%	36%	0%	14%	39%	0%	0%	0%	0%	28%	16%	0%	0%	0%	1%	25%
Cc1cccc(-c2nc(Nc3ccncc3)c3ccccc3n2)n1 [GW855857]	0%	0%	0%	0%	0%	0%	0%	16%	0%	0%	0%	0%	0%	0%	0%	0%	32%	25%	50%	0%
Fc1cc(Cl)ccc1Nc1ccnc2cc(I)ccc12 [GW551191]	14%	0%	40%	0%	7%	0%	0%	0%	0%	0%	28%	0%	19%	0%	0%	0%	11%	0%	0%	0%
COC(=O)c1c(-c2ccccc2)c2cc(C(=O)O)ccc2c(=O)n1Cc1ccccc1	16%	0%	0%	8%	0%	0%	0%	4%	0%	0%	0%	7%	3%	0%	0%	3%	0%	0%	0%	0%
O=C(Nc1n[nH]c2cc(-c3cccc(F)c3F)ccc12)C1CC1 [SB-733894]	0%	100%	21%	0%	4%	6%	30%	0%	0%	12%	32%	0%	0%	0%	27%	25%	0%	7%	18%	1%
O=C(Nc1n[nH]c2nc(-c3nccs3)c(Br)cc12)C1CCCC1 [SB-742609]	0%	0%	75%	6%	15%	5%	0%	28%	0%	0%	2%	4%	22%	0%	0%	0%	0%	0%	0%	0%
Cc1ccc(-c2cc(-c3c[nH]nc3-c3ccccn3)ccn2)cc1 [GW684088]	1%	44%	0%	0%	9%	0%	0%	4%	0%	0%	58%	0%	0%	0%	0%	14%	0%	4%	64%	9%
Cc1cccc(-c2nc(Nc3cccc(C(N)=O)c3)c3ccccc3n2)n1 [GW876019]	0%	0%	0%	0%	3%	0%	26%	0%	0%	0%	0%	0%	0%	0%	0%	0%	45%	0%	11%	97.2%
Cc1ccccc1-n1cnc2c(N)ncnc21 [SKF-97510]	0%	0%	0%	0%	0%	0%	0%	0%	0%	0%	0%	0%	0%	0%	0%	0%	0%	0%	12%	0%
Clc1cc(Cl)cc(Nc2ccnc(Nc3cc(Cl)cc(Cl)c3)n2)c1 [GSK175726]	23%	0%	25%	0%	0%	0%	0%	0%	0%	0%	0%	0%	0%	0%	0%	16%	0%	0%	0%	0%
Cl.O=C(Nc1cccc(-c2nn3ncccc3c2-c2ccnc(Nc3cccnc3)n2)c1)c1c(F)cccc1F [GSK312879]	18%	0%	25%	24%	24%	16%	0%	4%	0%	3%	2%	5%	21%	0%	0%	0%	0%	0%	6%	0%
COc1cc2ncn(-c3cc(OCC4CCCO4)c(C(N)=O)s3)c2cc1OC (stereo not shown) [GSK204607]	0%	0%	9%	0%	50%	0%	0%	0%	0%	70%	6%	4%	0%	0%	0%	0%	0%	0%	2%	24%
COc1ccccc1-c1ccc2c(NC(=O)C3CC3)n[nH]c2n1 [SB-711239]	18%	24%	23%	0%	0%	0%	0%	32%	0%	0%	25%	26%	27%	2%	0%	0%	0%	0%	26%	0%
O=C1NC(=O)C(N2CCc3ccccc32)=C1c1ccccc1Cl [SB-373598]	17%	0%	9%	9%	23%	4%	4%	29%	21%	1%	26%	24%	33%	8%	9%	10%	0%	17%	0%	13%
CN1C(=O)C(Nc2ccc(Cl)c(C(=O)O)c2)=C(c2ccc(Cl)cc2)C1=O [SB-404290]	0%	0%	0%	45%	16%	21%	12%	9%	21%	0%	0%	0%	23%	12%	0%	27%	0%	13%	42%	0%
CS(=O)(=O)c1ccc(-c2nc3n(c2-c2ccncc2)CCC3)cc1 [SKF-105942]	3%	0%	25%	0%	0%	3%	0%	35%	0%	2%	0%	0%	36%	0%	0%	0%	0%	0%	0%	0%
CCCc1ccc(S(=O)(=O)NC2CCN(c3ccnc(Nc4ccc(F)cc4)n3)C2)cc1 (stereo not shown) [GSK1379715]	0%	0%	60%	0%	15%	2%	0%	44%	0%	1%	0%	0%	15%	0%	0%	0%	0%	0%	48%	0%
Cl.Oc1ccc(-c2nc(-c3ccccc3)[nH]c2-c2ccncc2)cc1 [SB-428218]	33%	47%	18%	0%	0%	0%	0%	7%	0%	0%	0%	0%	13%	0%	0%	0%	0%	0%	0%	0%
